{"source": "PubChem BioAssay AID540356", "about": "(Broad Institute, 2011)", "note": "Hit rate of the full screen: of about 2,500 compounds, about 360 (14%) were called active. The list is a sample of the results. Values without a mark were called inactive.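 Rule for the calls: active = signal-lowering compounds whose fitted half-maximal concentration AC50 is no higher than ten times their top tested concentration; inconclusive = flat curve with 30 to 70% inhibition, or poor fit; inactive = flat within 30%, signal increase, or AC50 above limit.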"}
{"assay": "non-specific inhibitors of H2O2 luminol chemiluminescence – biochemical, luminescence, no ALR or DTT, cherry-pick, artefact control for ALR inhibitor project, dose response (AID 540356);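 for activity change, negative = inhibition: 0% = median of neutral control wells and -100% = median of quercitin 100 µM wells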", "settings": "HRP/H2O2 luminol luminescence counterscreen; series mostly up to 10 µM; activity change, negative = inhibition: at the top concentration", "units": {"activity change, negative = inhibition": "%"}}
{"smiles": "N#Cc1cnn(-c2ccccc2)c1NC(=O)CN1CCN(c2ccccc2)CC1", "activity change, negative = inhibition": -1.31}
{"smiles": "COc1ccc(N2CCN(C(=O)CCNC(=O)c3ccc(C(C)(C)C)cc3)CC2)cc1", "activity change, negative = inhibition": -1.79}
{"smiles": "COc1cc(/C=N/N2C(=O)C3C4C=CC(CC4)C3C2=O)ccc1O", "note": "(stereo unspecified)", "activity change, negative = inhibition": -1.77}
{"smiles": "O=c1ccc(-c2n[nH]c(=S)n2-c2ccc(F)c(Cl)c2)n[nH]1", "activity change, negative = inhibition": 2.95}
{"smiles": "O=C(O)C(c1ccccc1)N1C(=O)/C(=C\\c2ccc(-c3cccc(Cl)c3)o2)SC1=S", "note": "(stereo unspecified)", "activity change, negative = inhibition": -3.18}
{"smiles": "O=C(O)c1ccccc1C(=O)Nc1ccc(-c2csc(-c3ccccc3)n2)cc1", "activity change, negative = inhibition": 1.08}
{"smiles": "COc1cc(-n2c(-c3ccccc3)n[nH]c2=S)c(OC)cc1Cl", "activity change, negative = inhibition": -5.76}
{"smiles": "S=c1[nH]nc(-c2ccco2)n1C1CCCCC1", "activity change, negative = inhibition": -1.24}
{"smiles": "O=C(Cc1ccccc1)NNc1c2ccccc2nc2ccccc12", "activity change, negative = inhibition": -6.89}
{"smiles": "O=C1CSC(=S)N1c1ccc(O)cc1", "activity change, negative = inhibition": -14.2}
{"smiles": "COc1ccc(-n2c(-c3ccc(OC)c(OC)c3)n[nH]c2=S)cc1", "activity change, negative = inhibition": -7.41}
{"smiles": "Nc1ncc(-c2ccccc2)c(-c2ccc(O)cc2O)n1", "activity change, negative = inhibition": -18.7}
{"smiles": "Cc1nnc2sc(SCc3cccc(Cl)c3)nn2c1=O", "activity change, negative = inhibition": -3.49}
{"smiles": "Cc1cc(C)n2cc(CSc3nc4ccccc4[nH]3)nc2n1", "activity change, negative = inhibition": -2.68}
{"smiles": "CCN(CC)c1ccc(CN2CCCCCC2)cc1", "activity change, negative = inhibition": -1.83}
{"smiles": "O=C1CC(=O)N(c2ccccc2)N1c1ccccc1", "activity change, negative = inhibition": -4.55}
{"smiles": "Oc1ccc(/C=N/N=C/c2ccc(O)cc2)cc1", "activity change, negative = inhibition": -5.85}
{"smiles": "CC(=NC1CCCC1)c1c(C)[nH]n(-c2nc3ccccc3s2)c1=O", "activity change, negative = inhibition": -5.59}
{"smiles": "C/C(=N\\NC(=O)c1cccc(N/N=C(\\C)c2ccncc2)c1)c1ccncc1", "activity change, negative = inhibition": -0.18}
{"smiles": "Cc1cc(O)c(Sc2ncn[nH]2)cc1NS(=O)(=O)c1ccc(Cl)cc1", "activity change, negative = inhibition": -11.3}
{"smiles": "COc1cccc(N2CCN(CC(=O)NC(C)c3ccccc3)CC2)c1", "note": "(stereo unspecified)", "activity change, negative = inhibition": -1.52}
{"smiles": "CN(C)c1ccc(/C=N/NC(=O)CCC(=O)NCc2ccccc2)cc1", "activity change, negative = inhibition": 1.49}
{"smiles": "COc1ccccc1N1CCN(S(=O)(=O)c2ccccc2)CC1", "activity change, negative = inhibition": 5.49}
{"smiles": "CSCC[C@H](NC(=O)N1CCn2c1nc1ccccc12)C(=O)NC1CCCCC1", "activity change, negative = inhibition": 0.885}
{"smiles": "Cc1cccc(N2CC(C(=O)Nc3ccccc3N3CCCC3)CC2=O)c1C", "note": "(stereo unspecified)", "activity change, negative = inhibition": -8.55}
{"smiles": "CC(C(=O)NC1C=CS(=O)(=O)C1)N1C(=O)/C(=C\\c2ccccc2)SC1=S", "note": "(stereo unspecified)", "activity change, negative = inhibition": -1.27}
{"smiles": "c1ccc2c(-c3csc(-c4ccncc4)n3)c[nH]c2c1", "activity change, negative = inhibition": -10.2}
{"smiles": "Cc1ccc(N/N=C2/CCCNC2=O)cc1", "activity change, negative = inhibition": -2.46}
{"smiles": "Cc1cc(-c2n[nH]c(=S)n2/N=C/c2ccc(Cl)c([N+](=O)[O-])c2)n[nH]1", "activity change, negative = inhibition": -7.21}
{"smiles": "COc1ccc(N2CCN(C(=O)c3ccc(SC)cc3OC)CC2)cc1", "activity change, negative = inhibition": 0.908}
{"smiles": "O=C(Nc1ccc(O)cc1)c1ccc(C(=O)c2ccccc2)o1", "activity change, negative = inhibition": -0.476}
{"smiles": "CCN(CC)c1ccc(/C=N/NC(=O)c2ccco2)c(O)c1", "activity change, negative = inhibition": -2.67}
{"smiles": "C=CCn1c(-c2ccc(N)cc2)nc2ccccc21", "activity change, negative = inhibition": -1.15}
{"smiles": "Cc1cc(C)nc(NNC(=O)c2ccccc2O)n1", "activity change, negative = inhibition": -6.11}
{"smiles": "CC(C)(C)c1cc(-c2n[nH]c(=S)n2-c2ccccc2F)n[nH]1", "activity change, negative = inhibition": -5.97}
{"smiles": "Cc1cc(C(=O)NNc2ccccc2F)no1", "AC50": "8.51 µM (active)"}
{"smiles": "COc1c(F)c(F)c(C(=O)O)c(Nc2ccc(C)cc2C)c1F", "activity change, negative = inhibition": -2.48}
{"smiles": "COc1cc(OC)cc(C(=O)Nc2ccc(S(=O)(=O)Nc3cc(C)nc(C)n3)cc2)c1", "activity change, negative = inhibition": -13.2}
{"smiles": "C/C(Cl)=C\\Cn1c(Nc2ccccc2)nc2c1c(=O)n(C)c(=O)n2C", "activity change, negative = inhibition": -2.8}
{"smiles": "Oc1ccc(Br)cc1-c1cc(-c2ccco2)[nH]n1", "activity change, negative = inhibition": -3.86}
{"smiles": "COc1ccc(C2SCC(=O)N2c2ccc(F)cc2)cc1", "note": "(stereo unspecified)", "activity change, negative = inhibition": 0.747}
{"smiles": "CCN(CC)c1ccc(NC(=O)CN2CCN(c3ccc(F)cc3)CC2)cc1", "activity change, negative = inhibition": -1.86}
{"smiles": "Oc1[nH]c2ccccc2c1C1=NCCCC1", "activity change, negative = inhibition": -3.74}
{"smiles": "CCc1ccc(-c2csc3[n+]2CCN3C(C)=O)cc1", "activity change, negative = inhibition": -4.47}
{"smiles": "O=S(c1ccc2ccccc2c1)c1cnns1", "note": "(stereo unspecified)", "activity change, negative = inhibition": -1.35}
{"smiles": "COc1cc(/C=N/N=C2/NC(=O)C(c3ccccc3)S2)ccc1O", "note": "(stereo unspecified)", "activity change, negative = inhibition": -6.81}
{"smiles": "S=c1[nH]nc(-c2ccco2)n1/N=C/c1ccccc1", "activity change, negative = inhibition": -3.81}
{"smiles": "O=C(NCC(=O)N1CCN(c2ccccc2O)CC1)c1cccs1", "activity change, negative = inhibition": 6.02}
{"smiles": "Oc1ccc(/C=N/n2c(COc3ccccc3)n[nH]c2=S)cc1O", "activity change, negative = inhibition": -17.1}
{"smiles": "Nc1ccc2nc(-c3ccccc3)[nH]c2c1", "AC50": "9.02 µM (active)"}
{"smiles": "Cc1ccc(NC2CCCN(C(=O)c3cc4ncccn4n3)C2)cc1C", "note": "(stereo unspecified)", "activity change, negative = inhibition": -0.727}
{"smiles": "CSCc1ccc(C(=O)NC(C)c2ccc(-n3ccnc3)cc2)cc1", "note": "(stereo unspecified)", "activity change, negative = inhibition": 8.36}
{"smiles": "FC(F)(F)c1ccc(-c2nc(=S)[nH][nH]2)cc1", "activity change, negative = inhibition": -5}
{"smiles": "O=C(O)c1ccc(Sc2nnc(-c3cccc(Br)c3)o2)c([N+](=O)[O-])c1", "activity change, negative = inhibition": 0.002}
{"smiles": "COc1ccc(C2NC(=O)CS2)cc1OC", "note": "(stereo unspecified)", "activity change, negative = inhibition": 7.69}
{"smiles": "Cc1cccc2nc(-c3cccnc3)c(Nc3ccccc3)n12", "activity change, negative = inhibition": 0.126}
{"smiles": "CC(=O)c1ccc(S(=O)(=O)N2CCNC(=O)C2)cc1", "activity change, negative = inhibition": 0.022}
{"smiles": "CC(=O)Nc1nc(C)c(-c2csc(Nc3ccc(O)cc3)n2)s1", "activity change, negative = inhibition": -8.34}
{"smiles": "N#CCC(=O)Nc1ccc(C(=O)NCc2cccc(Cl)c2)cc1", "activity change, negative = inhibition": 3.3}
{"smiles": "O=C(NCc1ccccn1)c1ccc2c(c1)N(Cc1ccccc1)CCS2", "activity change, negative = inhibition": 0.248}
{"smiles": "Cc1c(Br)c(=O)oc2c(Br)c(O)c(O)cc12", "AC50": "7.79 µM (active)"}
